Results reported in PubChem BioAssay (NCATS).
A number with no mark means an inactive call. Calls follow the shape of the dose curve; as a rule, active = well fitted curve in the direction sought with a large enough effect; inconclusive = small, poorly fitted or top-dose-only effect, or another doubt; inactive = no such curve, though single readings can be large; an effect the other way counts as inactive or inconclusive. Results filed as inconclusive are left out. *1 amine or outer side, *2 acyl side, *3 side chain or, on linkers, in order; H or OH if unused. Where a SMILES comes first, the peptide text is derived from it. [ ]: non-standard residue; d: D form. X13 = O=C(C(CC(O)CO)O[*:1])[*:2]; NMeV = CN[CH](C(=O)O)C(C)C; NMeA = CN[CH](C)C(=O)O; βAla = NCCC(=O)O

Test system: Nanoluciferase (engineered Oplophorus gracilirostris luciferase)
Experiment: Primary Nanoluciferase (NLuc) qHTS assay for identification of artifact compounds. (AID 1845222);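 also: NLuc secreted into diluted conditioned medium of S16 cells; 0% = DMSO and -100% = no enzyme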
Details: NLuc-conditioned medium, Nano-Glo luminescence, 5 min; series mostly up to 54.1 µM; activity, negative = inhibition: at the top concentration
Summary of the method: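 Using secreted nanoluciferase in S16 culture medium (0.22 um filtered, 1:55 dilution), compounds were preincubated 15 min at RT. Signal was generated with Nano-Glo reagent (1:100) over 5 min.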

In order of rising “activity, negative = inhibition” value:
1. O=C(O)c1ccnc2cc(C(OCC3CCC(F)(F)CC3)c3ccccc3Cl)[nH]c12 (stereo not given)  -12.1%
2. CN1CCN(c2nc(-c3ccc(C(=O)NC4(C(=O)NCC#N)CCCCC4)cc3)cs2)CC1  -7.94%
3. C[C@@H](c1ccccc1)N(C(N)=NC#N)c1cccc2ncccc12  -6.11%
4. CC(C)c1ccc2c(c1)C(O)CC1C(C)(C(=O)O)CCCC21C (stereo not given)  -6.11%
5. COC1OC(O)C2(CCC3(O2)C(C)CC2OC(=O)C4(C)CCCC3(C)C24)C1O (stereo not given)  0.712%
6. Nc1ncnc2c1C(=O)N(c1ccc(C3CCC(CC(=O)O)CC3)cc1)CCO2 (stereo not given)  1.49%

In order of rising “activity, negative = inhibition” value:
1. C=C(C)[C@@H]1CC[C@]2(CO)CC[C@]3(C)[C@H](CC[C@@H]4[C@@]5(C)CC[C@H](O)C(C)(C)[C@@H]5CC[C@]43C)[C@@H]12  0% [at 25.7 µM]
2. CC[C@H]1OC(=O)[C@H](C)C(=O)[C@H](C)[C@@H](OC2O[C@H](C)C[C@H](N(C)C)[C@H]2O)[C@@H](C)C[C@@H](C)C(=O)/C=C/[C@]1(C)O (stereo not given in full)  0.672% [at 25.7 µM]
3. COc1cc(O[C@@H]2O[C@H](CO[C@H]3OC[C@](O)(CO)[C@H]3O)[C@@H](O)[C@H](O)[C@H]2O)cc(OC)c1O  0.685% [at 25.7 µM]
4. COC(=O)C1=COC(OC2OC(CO)C(O)C(O)C2O)C2C(COC(=O)/C=C/c3ccc(O)cc3)C(O)C(O)C12 (stereo not given)  1.28% [at 25.7 µM]

Test system: not listed separately
Experiment: Primary redox qHTS assay for identification of artifact compounds. (AID 1845223);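 also: 0% = DMSO and 100% = reference compound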
Details: Amplex Red/HRP redox cycling with DTT, fluorescence; series mostly up to 53.8 µM; redox activity (% of DA3003): at the top concentration
Summary of the method: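 Redox-cycling detection via DTT (250 uM final) oxidation coupled to Amplex Red (25 uM)/HRP (250 mU/mL) in HBSS. 15 min preincubation plus 30 min after DTT, room temperature. Ex/Em 525/598 nm; 4-parameter Hill fit against DMSO and 10 uM DA3003.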

In order of rising “redox activity (% of DA3003)” value:
1. C=C1C[C@]23C[C@@]1(O)CC[C@H]2[C@@]12C=C[C@H](O)[C@@](C)(C(=O)O1)[C@H]2[C@@H]3C(=O)O  -11.3%
2. COc1ccc(O[C@@H]2O[C@H](CO)[C@@H](O)[C@H](O)[C@H]2O)cc1OC  -10.6%
3. CC[C@@H]1C(=O)O[C@]23C=C[C@@H]4C(C(=O)OC)=CO[C@H](O[C@@H]12)[C@@H]43  -9.6%
4. CCOC(=O)C1=C(N)Oc2ccc(Cl)cc2C1C(C#N)C(=O)OCC (stereo not given)  -6.86%
5. C=C1CCC2C(C)(C)CCC[C@]2(C)[C@H]1CC/C(C)=C/C(=O)O (stereo not given in full)  -6.52%
6. Nc1ncnc2c1C(=O)N(c1ccc(C3CCC(CC(=O)O)CC3)cc1)CCO2 (stereo not given)  -6.08%
7. C=C1[C@H]2CCC3[C@]4(C)CCC[C@@](C)(C(=O)O)C4CC[C@]3(C2)[C@H]1OC(C)=O (stereo not given in full)  -4.63%
8. O=C(OC(C(F)(F)F)C(F)(F)F)N1CCN(Cc2cccc(Oc3ccccc3)c2)CC1  -4.44%
9. COC1OC(O)C2(CCC3(O2)C(C)CC2OC(=O)C4(C)CCCC3(C)C24)C1O (stereo not given)  -4.05%
10. Nc1c(-c2ccccc2)nc(Cl)c2c(O)n[nH]c(=O)c12  -3.27%
11. O=[N+]([O-])c1cc(Cl)ccc1S(=O)(=O)N1CCN(Cc2ccccc2)CC1  -2.33%
12. CC[C@H](NC(=O)c1c(O)c(-c2ccccc2)nc2ccccc12)c1ccccc1  -1.92%
13. O=C(O)c1ccnc2cc(C(OCC3CCC(F)(F)CC3)c3ccccc3Cl)[nH]c12 (stereo not given)  -1.47%
14. COc1cc(Cc2cnc(N)nc2N)c(C(C)C)cc1OC  -1.4%
15. C=CCC/C=C/C#CCCCCCCCC[C@H]1C(=O)O[C@H](C)[C@@H]1O  -0.612%
16. Nc1nc(COC(=O)c2ccc([N+](=O)[O-])cc2)nc(Nc2ccccc2)n1  -0.602%
17. COc1cc2nc(=NC(=O)c3cccnc3)n3c(c2cc1OC)NCC3  -0.256%
18. C[C@@H](c1ccccc1)N(C(N)=NC#N)c1cccc2ncccc12  -0.118%
19. C[C@@H]1[C@H](O)[C@@H]2OC(=O)C3=C2[C@H](CCC3)[C@@]12C[C@@H](c1ccoc1)OC2=O  0.466%
20. CC1=CC(=O)CC(C)(C)C1CCC(C)O[C@@H]1O[C@H](CO)[C@@H](O)[C@H](O)[C@H]1O (stereo not given in full)  2.78%
21. Cc1c(NC(=O)N2CCOCC2)ccc2c1c1ccccc1n2C(C)C  4.97%
22. CC(C)c1ccc2c(c1)C(O)CC1C(C)(C(=O)O)CCCC21C (stereo not given)  6.46%
23. C=C1CCC2[C@@](C)(C(=O)O)CCC[C@@]2(C)[C@@H]1CCc1ccoc1 (stereo not given in full)  8.63%
24. C=C(C(=O)O)C1CC(OC(=O)CC(C)CC)C2(C)CCCC(=C)C2C1 (stereo not given)  12.5%
25. C[C@H]1CC[C@H]2[C@@H](C=C[C@@](C)(O)[C@]2(C)C(=O)CCO)C1  15.6%
26. CN1CCN(c2nc(-c3ccc(C(=O)NC4(C(=O)NCC#N)CCCCC4)cc3)cs2)CC1  15.9%

In order of falling “redox activity (% of DA3003)” value:
1. O=C(OCC1=CC(Cl)C(O)C(OC(=O)c2ccccc2)C1O)c1ccccc1 (stereo not given)  4.21% [at 25.6 µM]
2. CCC(C)C1NC(=O)C2CCCN2C(=O)C(CC(O)CO)OC(=O)CCNC(=O)C(C)N(C)C(=O)C(C(C)C)N(C)C1=O (stereo not given) (cyclo([X13]PI[NMeV][NMeA][βAla]); configuration not given here)  0.625% [at 25.6 µM]
3. COC(=O)C1=CO[C@@H](O[C@@H]2O[C@H](CO[C@@H]3O[C@H](CO)[C@@H](O)[C@H](O)[C@H]3O)[C@@H](O)[C@H](O)[C@H]2O)[C@@H]2C(CO)=CC[C@H]12  -1.63% [at 25.6 µM]
4. CC1=CC(=O)CC(C)(C)C1/C=C/C(C)OC1OC(COC2OCC(O)C(O)C2O)C(O)C(O)C1O (stereo not given)  -2.34% [at 25.6 µM]
5. COc1ccc([C@H]2OC[C@H]3[C@@H]2CO[C@@H]3c2ccc(O[C@@H]3O[C@H](CO)C(O)[C@H](O)[C@H]3O)c(OC)c2)cc1OC (stereo not given in full)  -2.7% [at 25.6 µM]
6. COc1cc(O[C@@H]2O[C@H](CO[C@H]3OC[C@](O)(CO)[C@H]3O)[C@@H](O)[C@H](O)[C@H]2O)cc(OC)c1O  -3.59% [at 25.6 µM]
7. O=C(/C=C/c1ccc(O)c(O)c1)O[C@H]1[C@H](OC2CCCCC2O)O[C@H](CO)[C@@H](O)[C@@H]1O (stereo not given in full)  -6.37% [at 25.6 µM]
8. CC[C@H]1OC(=O)[C@H](C)C(=O)[C@H](C)[C@@H](OC2O[C@H](C)C[C@H](N(C)C)[C@H]2O)[C@@H](C)C[C@@H](C)C(=O)/C=C/[C@]1(C)O (stereo not given in full)  -7.11% [at 25.6 µM]
9. COC(=O)c1ccc(OC)cc1O[C@@H]1O[C@H](CO[C@@H]2OC[C@@H](O)[C@H](O)[C@H]2O)[C@@H](O)[C@H](O)[C@H]1O  -9.28% [at 25.6 µM]
10. C=C(C)[C@@H]1CC[C@]2(CO)CC[C@]3(C)[C@H](CC[C@@H]4[C@@]5(C)CC[C@H](O)C(C)(C)[C@@H]5CC[C@]43C)[C@@H]12  -10.5% [at 25.6 µM]
11. COC(=O)C1=COC(OC2OC(CO)C(O)C(O)C2O)C2C(COC(=O)/C=C/c3ccc(O)cc3)C(O)C(O)C12 (stereo not given)  -14.8% [at 25.6 µM]

In order of rising redox activity (% of DA3003):
1. CC1OC(O[C@H]2CC[C@@]3(C)C(CC[C@]4(C)C3CC=C3C5CC(C)(C)CC[C@]5(C(=O)OC5OC(CO)C(OC6OCC(OC7OCC(O)C(O)C7O)C(O)C6O)C(O)C5O)CC[C@]34C)C2(C)C)C(O)C(O)C1OC1OC(CO)C(O)C(OC2OC(CO)C(O)C(O)C2O)C1O (stereo not given in full)  2.88% [at 11.5 µM]
2. C[C@@H]1O[C@@H](OC2C(O[C@H]3[C@H](O[C@H]4CC[C@@]5(C)C(CC[C@]6(C)C5CC=C5C7CC(C)(C)CC(O)[C@]7(C)CC[C@]56C)C4(C)C)O[C@H](C(=O)O)[C@@H](O)[C@@H]3O)OC(CO)C(O)C2O)[C@H](O)[C@H](O)[C@H]1O (stereo not given in full)  6.57% [at 11.5 µM]
3. C[C@@H]1O[C@@H](O[C@H]2[C@H](O[C@H]3[C@H](O[C@H]4CC[C@@]5(C)C(CC[C@]6(C)C5CC=C5[C@@H]7CC(C)(C)C[C@@H](O)[C@]7(C)CC[C@]56C)[C@@]4(C)CO)O[C@H](C(=O)O)[C@@H](O)[C@@H]3O)O[C@H](CO)[C@H](O)[C@@H]2O)[C@H](O)[C@H](O)[C@H]1O (stereo not given in full)  10.7% [at 11.5 µM]
